Drawing on PubChem BioAssay (NCI), this text covers growth inhibition for 39 compounds.

Each structure is given as a SMILES string. Several values for one entry are separate records, joined by “and”; a condition that tells them apart may be missing. Identical values can stand only once. This is part of a sample that, as a whole, favours compounds with a hit. Of some 79,000 tested, about 15% had one in any assay. Some compounds were tested as several samples or in several runs, with calls that do not always agree. Activity calls are given as the source filed them. Rule as the data show it: active = growth inhibition above about 70%; inactive = the rest.

The assay is described as follows: NCI Yeast Anticancer Drug Screen. Data for the rad50 strain (AID 155).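 Also: 0% = growth of vehicle-only cultures of the same strain.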 The note with it: S. cerevisiae rad50 strain growth inhibition; at 50.0 µM; stronger effect = higher value. In short, it runs like this:
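Vehicle-treated cultures provide the reference for the growth inhibition reported for compound-exposed, repair-deficient yeast.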
For the compound `Cc1cc(C)c(O)c(C)c1.[Hg]`, the growth inhibition is 99.5% (active).
Then `CC(O)C(=O)O.CC(O)C(=O)O.[Ni]` (centres undefined), with 4.2% (inactive).
On to `CC(=O)OC1C(=O)OCC23CCC4(C)OC4C2OC2CC(OC(=O)/C=C/C=C/C(=O)OCCC1C)C3(C)C21CO1` (centres undefined), for which the growth inhibition is 92.6% (active).
Then `CN1C(=O)CC[C@@]2(C)C1=CC[C@H]1[C@@H]3CC[C@H](O)[C@@]3(C)CC[C@@H]12`, with -9.15% (inactive); and `CC[C@H](C)c1occ2c(O)c(C(=O)O)c(=O)cc-2c1C`, with 24.5% (inactive).
In the case of `O=[N+]([O-])[O][Tl]([c]1ccccc1)[c]1ccccc1`, the growth inhibition was 15.3% (inactive).
In the case of `CCCC[CH2][Sn]([CH2]CCCC)[CH2]CCCC.CCCC[CH2][Sn]([CH2]CCCC)[CH2]CCCC`, the growth inhibition is 99.2% (active).
Regarding `Nc1cc(Cl)ccc1C(=O)c1ccccc1Cl`, the growth inhibition is 98.8% (active).
Then `CC(Br)CN1CCOCC1` (centres undefined), with 94.2% (active).
Then `C(CCC[Te][Te]CCCCCCOC1CCCCO1)CCOC1CCCCO1` (centres undefined), with 84.5% (active); and `CN1CN(c2ccccc2)C2(CCN(C3Nc4ccccc4O3)CC2)C1=O` (centres undefined), with 40% (inactive).
Turning to `[CH3][Sn]([CH3])([Cl])[c]1cc[c]([Sn]([CH3])([CH3])[Cl])cc1`, the growth inhibition is 78% (active).
The figure for `O=[C-]CCCCCC[C-]=O.[C-]#[O+].[C-]#[O+].[C-]#[O+].[C-]#[O+].[Fe+6].[Fe+6].[c-]1[c-][c-][cH-][c-]1.[c-]1[c-][c-][cH-][c-]1` is 97.9% (active); for `CCOC(=O)NC(=S)[S][Sb]([S]C(=S)NC(=O)OCC)[S]c1nc2ccc(N=Nc3ccc(NS(=O)(=O)c4ccc(NC(=O)C(N5CC5)(N5CC5)N5CC5)cc4)cc3)cc2s1` it is 99.2% (active).
The figure for `CCC[N+](CCC)(CCC)CCC.N#CN=C([SH2+])[SH2+].N#CN=C([SH2+])[SH2+].[Pt+2]` is 79.3% (active); for `CCCCCCCC/C=C\CCCCCCCCN1CC(C(=O)[O][Pb]([CH2]C)([CH2]C)[CH2]C)CC1=O` (centres undefined) it is 30.1% (inactive); for `O=c1[nH]cc(Cn2cnc3ncccc3c2=O)c(=O)[nH]1` it is 6.4% (inactive).
As for `CC(C)(C)C1=CC(=C/C=C/c2cc(C(C)(C)C)[o+]c(C(C)(C)C)c2)C=C(C(C)(C)C)O1`, the growth inhibition was 67.3% (inactive).
Turning to `S=C(S)N1CCCCC1`, the growth inhibition is 73.5% (active) and 45.1% (inactive) and 29.9% (inactive).
Consider `CN[C@H]1C[C@@H]2O[C@@](C)([C@H]1OC)n1c3ccccc3c3c4c(c5c6ccccc6n2c5c31)C(=O)NC4`, for which the growth inhibition was 92.3% (active).
Take `CC(C)(C)OOC(=O)c1ccccc1`: the growth inhibition was 37.6% (inactive).
Consider `ClCCN(CCCl)CCN1c2ccccc2Sc2ccc3ccccc3c21`, for which the growth inhibition was 80% (active).
The figure for `CCOC(=O)c1ccccc1N` is -2.65% (inactive); for `Cn1cnc(C(=N)[Se])c1N` it is 83.4% (active).
The figure for `Cc1ccc(NP(=O)(Oc2ccccc2)N(CCCl)CCCl)cc1` (centres undefined) is 74% (active).
As to `CCOC(=O)C1=C(C)NC(=O)NC1c1ccc(N(CCCl)CCCl)cc1Cl` (centres undefined), the growth inhibition was 38.6% (inactive).
Then `ClC(C[n+]1ccccc1)c1ccccc1` (centres undefined), with 71% (active) and -9.25% (inactive).
Take `CCCCCCCC1(c2ccc(N)cc2)CCC(=O)NC1=O` (centres undefined): the growth inhibition was 73% (active).
In the case of `COC(=O)C(CCCN=C(N)N[N+](=O)[O-])NC(=O)c1ccc2c(c1O)C(=O)c1ccccc1C2=O` (centres undefined), the growth inhibition is 71.6% (active).
Then `Cc1cc(N(CCCl)CCCl)ccc1CN1CCCN(Cc2ccc(N(CCCl)CCCl)cc2C)C1c1ccc(N(CCCl)CCCl)cc1C`, with 98% (active); and `c1ccc([CH2][Pb]([c]2ccccc2)([c]2ccccc2)[c]2ccccc2)cc1`, with 97.2% (active); and `C[CH2][Sn][CH2]C.c1cc[c]([Ge]([c]2ccccc2)[c]2ccccc2)cc1.c1cc[c]([Sn]([c]2ccccc2)[c]2ccccc2)cc1`, with 99.2% (active).
Then `CCC1(C2=CCCCC2)C(=O)NC(=S)NC1=O`, with 8.05% (inactive) and 60.1% (inactive).
On to `N#CC(=C=N)N=C(F)C(C#N)=C(C#N)C#N`, for which the growth inhibition is 87% (active).
Take `N#C[SH2+].N#C[SH2+].N#C[SH2+].N#C[SH2+].[Cu+2].c1ccc(C[P+](c2ccccc2)(c2ccccc2)c2ccccc2)cc1`: the growth inhibition is 96.8% (active).
The figure for `CC#N.FC(F)(F)C#CC(F)(F)F.FC(F)(F)C#CC(F)(F)F.FC(F)(F)C#CC(F)(F)F.[W]` is 99.4% (active); for `CC(C)c1cccc(C(C)C)c1NC(=O)C(=O)CC(=O)CC(c1ccccc1)c1c(O)c2ccccc2oc1=O` (centres undefined) it is 59.4% (inactive).
As to `CCN(CCCl)c1ccc(/C=C/C2=[N+](C)c3ccccc3C2(C)C)c(C)c1`, the growth inhibition is 62% (inactive).
The figure for `Cc1cc(C)[n+](CCOc2ccc(/C(=C(/Cl)c3ccccc3)c3ccccc3)cc2)c(C)c1` is 91.7% (active).
